Measured values reported in article PMC5913336, “True equilibrium measurement of transcription factor-DNA binding affinities using automated polarization microscopy”.

Target: T1, Slp1-FL (Drosophila melanogaster, UniProt P32030)
T1 sequence: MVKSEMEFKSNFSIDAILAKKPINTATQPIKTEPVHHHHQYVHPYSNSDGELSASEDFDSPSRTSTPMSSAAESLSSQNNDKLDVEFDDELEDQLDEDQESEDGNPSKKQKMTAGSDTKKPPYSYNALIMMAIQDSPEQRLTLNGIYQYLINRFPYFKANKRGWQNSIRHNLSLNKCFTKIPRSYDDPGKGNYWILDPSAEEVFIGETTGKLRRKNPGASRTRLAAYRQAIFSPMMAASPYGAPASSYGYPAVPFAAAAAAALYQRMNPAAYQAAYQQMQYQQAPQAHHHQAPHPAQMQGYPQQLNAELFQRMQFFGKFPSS
Assay: FP; 33 mM phosphate pH 7.0, 90 mM NaCl, 0.01% Tween 20, 0.1 mM DTT, 0.5% agarose; room temperature
Conditions: tags: N-GST (pGEX-6P-1, kept); dsDNA, one strand shown

| Sequence | binding signal | Kd |
| --- | --- | --- |
| ACGTGTTTACACATA | 9.38 Kd / Kd of best base at the position |  |
| ACGTGTTTACAGTTA | 2.11 Kd / Kd of best base at the position |  |
| ACGTGTTTACACTTG | 1.73 Kd / Kd of best base at the position |  |
| ACGTGTTTACACTAA | 10.7 Kd / Kd of best base at the position |  |
| ACGTGTTTACACTCA | 3.73 Kd / Kd of best base at the position |  |
| ACGTGTTTACTCTTA | 2.44 Kd / Kd of best base at the position |  |
| CCGTGTTTACACTTA | 1.25 Kd / Kd of best base at the position |  |
| ACGAGTTTACACTTA | 30.1 Kd / Kd of best base at the position |  |
| ACGTGTTTACACTTC | 1.33 Kd / Kd of best base at the position |  |
| ACGTGTTTACCCTTA | 2.19 Kd / Kd of best base at the position |  |
| ACGTGTTCACACTTA | 37.4 Kd / Kd of best base at the position |  |
| ACGTTTTTACACTTA | 21.2 Kd / Kd of best base at the position |  |
| ACGTGTTTACACCTA | 2.68 Kd / Kd of best base at the position |  |
| ACGTATTTACACTTA | 3.26 Kd / Kd of best base at the position |  |
| GCGTGTTTACACTTA | 1.21 Kd / Kd of best base at the position |  |
| ACGGGTTTACACTTA | 20.1 Kd / Kd of best base at the position |  |
| ACGTGTGTACACTTA | 7.74 Kd / Kd of best base at the position |  |
| ACATGTTTACACTTA | 1.13 Kd / Kd of best base at the position |  |
| ACGTGTTTACACTTT | 1.35 Kd / Kd of best base at the position |  |
| ACGTGTTTACGCTTA | 1.83 Kd / Kd of best base at the position |  |

| Sequence | binding signal | Kd |
| --- | --- | --- |
| AGGTGTTTACACTTA | 1.71 Kd / Kd of best base at the position |  |
| AAGTGTTTACACTTA | 8.32 Kd / Kd of best base at the position |  |
| ACTTGTTTACACTTA | 1.09 Kd / Kd of best base at the position |  |
| ACGTGTTTCCACTTA | 15.2 Kd / Kd of best base at the position |  |
| ACGTGTTTACACTTA |  | ~17 nM |
| TCGTGTTTACACTTA | 1.19 Kd / Kd of best base at the position |  |
| ACGTGTTTGCACTTA | 23.1 Kd / Kd of best base at the position |  |
| ACGTGTTTACACGTA | 2.9 Kd / Kd of best base at the position |  |
| ACGTGTTTACACTGA | 1.18 Kd / Kd of best base at the position |  |
| ACGTGTTGACACTTA | 5.44 Kd / Kd of best base at the position |  |
| ACGTGTTTACAATTA | 2.79 Kd / Kd of best base at the position |  |
| ACGTGTTTTCACTTA | 13 Kd / Kd of best base at the position |  |
| ACGTGTTTAGACTTA | 19.7 Kd / Kd of best base at the position |  |
| ACGTGTTAACACTTA | 14 Kd / Kd of best base at the position |  |
| ACGTGTATACACTTA | 19.4 Kd / Kd of best base at the position |  |
| ACGTGGTTACACTTA | 14.4 Kd / Kd of best base at the position |  |
| ACGTGATTACACTTA | 19 Kd / Kd of best base at the position |  |
| ATGTGTTTACACTTA | 1.95 Kd / Kd of best base at the position |  |
| ACGTGCTTACACTTA | 16.8 Kd / Kd of best base at the position |  |
